Results filed as inconclusive are left out. Calls of active or inactive are those of the source. Unless noted, calls follow the shape of the full dose curve.
Assays:
[1] = target: Peroxisome proliferator-activated receptor delta (Homo sapiens) (UniProt Q03181); assay: qHTS assay to identify small molecule agonists of the peroxisome proliferator-activated receptor delta (PPARd) signaling pathway (AID 743212)
How it was run: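 GeneBLAzer PPARd UAS-bla HEK293H cells (beta-lactamase reporter under UAS control), plated and rested 5 h at 37 C, then exposed to compounds in DMSO at 37 C; LiveBLAzer B/G FRET substrate added, 2 h room temperature, fluorescence read.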

[2] = qHTS assay to identify small molecule agonists of the farnesoid-X-receptor (FXR) signaling pathway - cell viability counter screen (AID 743218; active = well fitted curve in the direction sought with a large enough effect in the repeat runs; an effect the other way counts as inactive or inconclusive; also: nearly all actives have a fitted effect of over 45% in size)
How it was run: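 HEK 293T FXR-bla cells; 5 h pre-incubation, 16 h compound exposure at 37 C; LiveBLAzer substrate 2 h RT, then CellTiter-Glo 30 min RT, luminescence.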

[3] = qHTS assay to identify small molecule antagonists of the farnesoid-X-receptor (FXR) signaling pathway - cell viability counter screen (AID 743221; active = well fitted cell-killing curve with a large enough effect in the repeat runs, not every such curve was filed as active; also: nearly all actives have a fitted effect of over 50% in size)
How it was run: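 CellTiter-Glo, 30 min RT, luminescence; same wells as the LiveBLAzer FRET read. Cells: FXR-UAS-bla HEK 293T. Treatment: compound with chenodeoxycholic acid 50 uM final, 16 h at 37 C.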

[4] = qHTS assay to identify small molecule agonists of the vitamin D receptor (VDR) signaling pathway - cell viability counter screen (AID 743224; active = well fitted curve in the direction sought with a large enough effect in the repeat runs; an effect the other way counts as inactive or inconclusive; also: series mostly up to about 63 µM; nearly all actives have a fitted effect of over 50% in size)
How it was run: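 Luminescence from CellTiter-Glo, read after 30 min at room temperature, reports viability of VDR-bla cells treated with compounds for 16 h at 37C in the wells used for the beta-lactamase FRET read.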

[5] = qHTS assay to identify small molecule antagonists of the vitamin D receptor (VDR) signaling pathway - cell viability counter screen (AID 743225; active = well fitted curve in the direction sought with a large enough effect in the repeat runs; an effect the other way counts as inactive or inconclusive; also: nearly all actives have a fitted effect of over 50% in size)
How it was run: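 Cytotoxicity toward the VDR-bla HEK 293T line was scored by ATP-based CellTiter-Glo luminescence, read in the wells already used for the beta-lactamase readout after 16 h compound treatment under 3 nM 1-alpha,25-dihydroxyvitamin D3 stimulation.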

[6] = qHTS assay to identify small molecule agonists of the NFkB signaling pathway - cell viability counter screen (AID 1159515); also: series mostly up to about 61 µM; nearly all actives have a fitted effect of over 55% in size
How it was run: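 Luminescence from CellTiter-Glo (30 min, room temperature) gives viability, measured in the same wells as the beta-lactamase reporter read. Cells were NFkB-bla ME-180, 2,000 per well, treated 5 hr with compounds.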

[7] = qHTS assay to identify small molecule agonists of the endoplasmic reticulum stress response signaling pathway (AID 1159516; active = well fitted activation curve with a large enough effect in the signal ratio in the repeat runs, not every such curve was filed as active; the % refers to the signal ratio)
How it was run: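 Read-out is beta-lactamase cleavage of a FRET substrate (405 nm excitation; 460 and 530 nm emissions) in ESRE-bla HeLa cells after a 5 hr compound exposure at 37 C. Substrate incubation ran 2 hr at room temperature.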

[8] = qHTS assay to identify small molecule agonists of the endoplasmic reticulum stress response signaling pathway - cell viability counter screen (AID 1159517);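 also: HeLa cells carrying an ER stress response element beta-lactamase reporter; series mostly up to about 61 µM; nearly all actives have a fitted effect of over 50% in size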
How it was run: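 Luminescence readout: CellTiter-Glo, 30 min RT, same wells as the ESRE-bla reporter read. HeLa ESRE-bla, 1,500 cells/well, o/n 37 C; cpd 5 hr 37 C/5% CO2.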

[9] = qHTS assay to identify small molecule antagonists of the retinoid-related orphan receptor gamma (ROR-gamma) signaling pathway - cell viability counter screen (AID 1159520; active = well fitted curve in the direction sought with a large enough effect in the repeat runs; an effect the other way counts as inactive or inconclusive; also: nearly all actives have a fitted effect of over 50% in size)
How it was run: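 Tet-on ROR gamma CHO cells (1,000/well) were plated 4 hr, given compounds in DMSO for 2 hr at 37 C, then induced with 1 uM final doxycycline for 16 hr. Viability was read as ATP by CellTiter-Glo luminescence after 30 min.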

[10] = target: Nuclear receptor ROR-gamma (Homo sapiens) (UniProt P51449); assay: qHTS assay to identify small molecule antagonists of the retinoid-related orphan receptor gamma (ROR-gamma) signaling pathway (AID 1159521; active = well fitted curve in the direction sought with a large enough effect in the repeat runs; an effect the other way counts as inactive or inconclusive)
How it was run: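 Readout: ONE-Glo luciferase luminescence, 30 min at room temperature. System: Tet-on RORγ CHO, RORE-LUC. Sequence: compound 2 h, doxycycline 1 uM final, 16 h at 37 C.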

[11] = qHTS assay to identify small molecule agonists of the AP-1 signaling pathway - cell viability counter screen (AID 1159525); also: nearly all actives have a fitted effect of over 55% in size
How it was run: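 ME-180 AP-1-bla, 2500 cells/well, Opti-MEM + 0.5% dialyzed FBS; overnight 37 °C; cpd 15-pt titration, 5 h 37 °C; CellTiter-Glo 30 min RT; luminescence read; normalised to TOAB and DMSO controls.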

[12] = qHTS assay to identify small molecule agonists of the AP-1 signaling pathway (AID 1159526)
[13] = target: Retinoic acid receptor RXR-alpha (Homo sapiens) (UniProt P19793); assay: qHTS assay to identify small molecule agonists of the RXR signaling pathway (AID 1159527); also: nearly all actives have a fitted effect of over 35% in size
Chain of Retinoic acid receptor RXR-alpha (Homo sapiens) (P19793 whole entry, looked up): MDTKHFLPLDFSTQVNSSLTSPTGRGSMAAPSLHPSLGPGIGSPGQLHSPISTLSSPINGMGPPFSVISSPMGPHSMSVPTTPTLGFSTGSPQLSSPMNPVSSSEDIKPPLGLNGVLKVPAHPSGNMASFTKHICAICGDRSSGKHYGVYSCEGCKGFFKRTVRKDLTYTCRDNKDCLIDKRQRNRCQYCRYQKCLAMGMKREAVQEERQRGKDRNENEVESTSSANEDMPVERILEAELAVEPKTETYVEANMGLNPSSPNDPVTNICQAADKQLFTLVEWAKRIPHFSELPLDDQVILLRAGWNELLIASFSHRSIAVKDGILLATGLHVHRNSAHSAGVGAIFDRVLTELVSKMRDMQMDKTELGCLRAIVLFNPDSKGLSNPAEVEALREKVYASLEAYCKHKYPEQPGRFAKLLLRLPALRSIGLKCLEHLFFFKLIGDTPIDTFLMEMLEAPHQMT
How it was run: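 Reporter activation is measured as beta-lactamase activity via FRET substrate cleavage (emission 460/530 nm) in HEK 293T cells expressing an RXR-alpha-driven bla construct, following 16 hr compound exposure at 37 C.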

[14] = qHTS assay to identify small molecule antagonists of the peroxisome proliferator-activated receptor delta (PPARd) signaling pathway - cell viability counter screen (AID 743213; active = well fitted curve in the direction sought with a large enough effect in the repeat runs; an effect the other way counts as inactive or inconclusive; also: nearly all actives have a fitted effect of over 50% in size)
How it was run: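 HEK293H cells with the PPARd UAS-bla reporter, co-treated 17 h at 37 C with compounds and L165041 (300 nM final), were lysed with CellTiter-Glo. Luminescence indicated viable cell content.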

[15] = target: Peroxisome proliferator-activated receptor delta (Homo sapiens) (UniProt Q03181); assay: qHTS assay to identify small molecule antagonists of the peroxisome proliferator-activated receptor delta (PPARd) signaling pathway (AID 743215; active = well fitted inhibition curve with a large enough effect in the signal ratio in the repeat runs, not every such curve was filed as active; the % refers to the signal ratio;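 also: cells stimulated with agonist L165041 at 300 nM final during compound exposure; series mostly up to about 62 µM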)
How it was run: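 Read-out is beta-lactamase FRET fluorescence, measured 2 h after substrate addition at room temperature. Beforehand, UAS-bla HEK293H cells carrying the PPARd reporter were exposed to compounds with L165041 at 300 nM final for 17 h at 37 C.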

[16] = qHTS assay to identify small molecule agonists of the RXR signaling pathway - cell viability counter screen (AID 1159529; active = well fitted curve in the direction sought with a large enough effect in the repeat runs; an effect the other way counts as inactive or inconclusive)
How it was run: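 Tox21 10K compounds were tested for cytotoxicity against GeneBLAzer RXR-alpha HEK 293T cells grown in 2% charcoal-stripped FBS. Exposure lasted 16 hr at 37 C, 5% CO2; viability read by CellTiter-Glo luminescence.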

[17] = target: Vitamin D3 receptor (Homo sapiens) (UniProt P11473); assay: qHTS assay to identify small molecule agonists of the vitamin D receptor (VDR) signaling pathway (AID 743222)
Chain of Vitamin D3 receptor (Homo sapiens) (P11473 whole entry, looked up): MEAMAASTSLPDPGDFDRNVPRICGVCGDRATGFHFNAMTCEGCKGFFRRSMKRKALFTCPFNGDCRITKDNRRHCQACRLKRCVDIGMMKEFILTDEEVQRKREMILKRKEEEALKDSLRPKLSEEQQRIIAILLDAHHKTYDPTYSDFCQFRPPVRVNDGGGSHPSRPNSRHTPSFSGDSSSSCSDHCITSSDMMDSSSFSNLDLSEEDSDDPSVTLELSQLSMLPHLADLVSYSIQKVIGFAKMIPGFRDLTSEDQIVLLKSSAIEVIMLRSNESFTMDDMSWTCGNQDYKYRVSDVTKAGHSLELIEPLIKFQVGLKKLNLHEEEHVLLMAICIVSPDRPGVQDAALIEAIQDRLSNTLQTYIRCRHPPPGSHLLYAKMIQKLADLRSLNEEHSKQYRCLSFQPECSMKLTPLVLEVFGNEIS
How it was run: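 VDR-bla cells, 2,000/well; 4 h preincubation 37C; cpd (DMSO) 16 h; LiveBLAzer B/G substrate 2 h RT; fluorescence intensity read.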

[18] = target: Vitamin D3 receptor (Homo sapiens) (UniProt P11473); assay: qHTS assay to identify small molecule antagonists of the vitamin D receptor (VDR) signaling pathway (AID 743223; active = well fitted inhibition curve with a large enough effect in the signal ratio in the repeat runs, not every such curve was filed as active; the % refers to the signal ratio)
How it was run: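 After VDR-bla cells are plated and left 4 h at 37C, DMSO-dissolved compounds and 3 nM (final) calcitriol agonist are added. Incubation continues 16 h at 37C; FRET beta-lactamase substrate then develops 2 h at room temperature.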

[19] = target: Bile acid receptor (Homo sapiens) (UniProt Q96RI1); assay: qHTS assay to identify small molecule antagonists of the farnesoid-X-receptor (FXR) signaling pathway (AID 743217; active = well fitted inhibition curve with a large enough effect in the signal ratio in the repeat runs, not every such curve was filed as active; the % refers to the signal ratio)
Chain of Bile acid receptor (Homo sapiens) (Q96RI1 whole entry, looked up): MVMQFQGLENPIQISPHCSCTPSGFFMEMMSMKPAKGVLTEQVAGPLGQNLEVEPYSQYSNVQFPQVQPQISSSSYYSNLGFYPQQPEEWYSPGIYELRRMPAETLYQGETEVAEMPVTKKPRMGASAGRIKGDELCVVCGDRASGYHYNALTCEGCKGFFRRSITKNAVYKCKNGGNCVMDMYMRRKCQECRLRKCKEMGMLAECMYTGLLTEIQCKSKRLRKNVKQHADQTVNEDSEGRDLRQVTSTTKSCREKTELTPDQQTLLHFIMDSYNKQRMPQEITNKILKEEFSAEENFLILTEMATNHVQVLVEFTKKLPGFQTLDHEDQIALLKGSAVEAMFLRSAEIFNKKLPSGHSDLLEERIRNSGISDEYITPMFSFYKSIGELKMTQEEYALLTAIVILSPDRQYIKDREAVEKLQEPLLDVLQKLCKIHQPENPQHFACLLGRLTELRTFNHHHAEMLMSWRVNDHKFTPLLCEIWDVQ
How it was run: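 HEK 293T FXR-UAS-bla, 5000 cells/well; compound + CDCA 50 uM final; 16 h, 37 °C; B/G FRET substrate 2 h RT; fluorescence.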

[20] = target: Bile acid receptor (Homo sapiens) (UniProt Q96RI1); assay: qHTS assay to identify small molecule agonists of the farnesoid-X-receptor (FXR) signaling pathway (AID 743220; active = well fitted activation curve with a large enough effect in the signal ratio in the repeat runs, not every such curve was filed as active; the % refers to the signal ratio)
How it was run: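 Beta-lactamase reporter under UAS control in GeneBLAzer FXR HEK 293T cells (5000/well) measured with LiveBLAzer FRET substrate after 2 h at room temperature. Compound exposure lasted 16 h at 37C.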

Measured: Potency

Chain of Peroxisome proliferator-activated receptor delta (Homo sapiens) (Q03181 whole entry, looked up): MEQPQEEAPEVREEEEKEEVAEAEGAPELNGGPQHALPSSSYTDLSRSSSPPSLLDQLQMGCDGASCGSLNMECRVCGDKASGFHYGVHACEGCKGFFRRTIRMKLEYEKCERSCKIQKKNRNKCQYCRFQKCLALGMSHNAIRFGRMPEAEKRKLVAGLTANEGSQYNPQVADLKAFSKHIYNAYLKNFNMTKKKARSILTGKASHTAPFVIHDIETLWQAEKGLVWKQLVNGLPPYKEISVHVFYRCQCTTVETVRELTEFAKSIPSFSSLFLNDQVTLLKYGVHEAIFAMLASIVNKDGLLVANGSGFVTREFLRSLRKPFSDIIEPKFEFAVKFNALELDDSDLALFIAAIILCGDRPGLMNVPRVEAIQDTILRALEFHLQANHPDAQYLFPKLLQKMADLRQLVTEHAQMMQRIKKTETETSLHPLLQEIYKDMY

C[C@@H]1CCC[C@H](C)N1CCCC(O)(c1ccccc1)c1ccccn1 (stereo partly drawn)
not listed: [14] | [15] | [16] | [17] | [18] | [19] | [20]
inactive: all other assays above

COc1cc2nc(N3CCN(C(=O)C4CCCO4)CC3)nc(N)c2cc1OC (stereo not drawn)
not listed: [4] | [5] | [11] | [17] | [18] | [19] | [20]
inactive: all other assays above

CCC(=O)OCCOc1ccccc1
not listed: [1] | [3] | [4] | [15] | [19] | [20]
inactive: all other assays above

Cc1ccccc1C#N
not listed: [16]
inactive: all other assays above

Cc1cc(C)c(C)c(C)c1
not listed: [11]
inactive: all other assays above

CCCCNCC
not listed: [11] | [17] | [18] | [19] | [20]
inactive: all other assays above

CC12CCCC=C1C(=O)OC2=O (stereo not drawn)
not listed: [14] | [16] | [19] | [20]
inactive: all other assays above

CCCC(=O)C(CC)Sc1ccoc1C (stereo not drawn)
not listed: [1] | [3] | [5] | [15] | [18] | [19] | [20]
inactive: all other assays above

C=CCCCCCCCCOC(C)=O
not listed: [1] | [9] | [14] | [15] | [16] | [17] | [18]
inactive: all other assays above

O=C(O)/C=C(\CC(=O)O)C(=O)O
not listed: [4] | [9]
inactive: all other assays above

COc1ccc2cc(CCC(C)=O)ccc2c1
not listed: [9] | [14] | [15] | [17] | [18] | [19]
inactive: all other assays above

CCCC(=O)CC
not listed: [5] | [9] | [19] | [20]
inactive: all other assays above

COC(=O)C(c1ccccc1Cl)N1CCc2sccc2C1 (stereo not drawn)
not listed: [9] | [16] | [19] | [20]
inactive: all other assays above

CC(=O)SC[C@@H](C)C(=O)N1CCC[C@H]1C(=O)N[C@@H](Cc1ccccc1)C(=O)O
not listed: [8]
inactive: all other assays above

Source: PubChem BioAssay (Tox21)
